Assay results reported in PubChem BioAssay (NCI).
About 83,000 compounds went through this panel and 20% of them were active in at least one assay; those are over-represented in the sample as a whole.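 How to read the values: 0–100, growth inhibition (40 = 60% inhibited); 0, no net growth; -100 to 0, cell death (-40 = 40% of starting cells died; -100 = all dead).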 Active and inactive are the calls of the source.

Tested on: MOLT-4 leukemia
Test: NCI-60 one-dose screen, 48 h (100 = growth as untreated, 0 = no growth, -100 = all killed)
Conditions: 10 µM unless noted
Protocol: Growth inhibition of the MOLT-4 human tumor cell line is measured as a screen for anti-cancer activity. Cells are grown in 96 well plates and exposed to the test compound for 48 hours. Compounds are tested at a single concentration, which is 10^-5 M for most compounds. The reported endpoint is percent growth (GI% or GIPRCNT), where numbers from 0 - 100% represent growth inhibition, and numbers from -100% - 0 represent cell death. For example, a value of 40 represents 60% growth inhibition. A value of 0 means no net growth occurred over the course of the experiment. A value of -40 indicates 40% of cells at the beginning of the experiment died by the end of the experiment. A value of -100 means all cells are dead at the end of the experiment.
NCI-60 Human Tumor Cell Lines Screen was performed using the standard one-dose NCI protocol, which is described in more detail at https://dtp.cancer.gov/discovery_development/nci-60/default.htm.
Compounds with GIPRCNT values below 10 were considered active. Activity score was based on GIPRCNT using the following formula: […]
Score is 0 for GIPRCNT values of 100 or above, 50 for GIPRCNT values of 0, and 100 for GIPRCNT values of -100.

| Structure (SMILES) | growth |
| --- | --- |
| CCN(CC)c1ccc(C(=N)c2ccc(N(CC)CC)cc2)cc1 | -23.5% (active) |
| O=C(CSc1nc2ccccc2[nH]1)c1ccc(N2CCOCC2)cc1 | 135% (inactive) |
| COc1ccc(C(=O)n2nc(/C=C/c3ccc(O)c(OC)c3)cc2/C=C/c2ccc(O)c(OC)c2)cc1 | -18.4% (active) |
| CCOC(=O)c1cn2c3c(cc(C)cc3c1=O)C(=O)/C(=C/c1ccccc1)C2 | 86.9% (inactive) |
| CCNc1nc(S(=O)(=O)CC)nc2ccccc12 | 91% (inactive) |
| CC(C)CSc1nc(NN)c(C#N)c(-c2ccc(F)cc2)n1 | 80.3% (inactive) |
| O=C(NNC(=O)N1c2ccccc2C=Cc2ccccc21)c1ccccc1 | 102% (inactive) |
| OB(O)c1cccc(-c2nc3ccc4[nH]ncc4c3c3c2CCCC3)c1F | 52% (inactive) |
| COc1ccc(/C=N\NC(=O)CN2CCN(c3cc4c(cc3F)c(=O)c(C(=O)N/N=C/c3ccc(OC)c(OC)c3)cn4C3CC3)CC2)cc1OC | 5.8% (active) |
| Cc1nc2c3c(ncn2n1)Oc1c(c(=O)[nH]c2ccccc12)C3c1ccc(Cl)cc1 (stereo not given) | 101% (inactive) |
| Cc1cc(C)n(-c2nnc3n2N=C(c2ccc(-c4ccccc4)cc2)CS3)n1 | 28.5% (inactive) |
| O=C(Nc1ccc(NCCN2CCOCC2)nc1)c1ccc([N+](=O)[O-])cc1 | 118% (inactive) |
| CCCCCCCCCCCCNC(=O)[C@H]1CSC(c2ccsc2)N1 (stereo not given in full) | -67.5% (active) |
| Cn1ccc(=O)c(S(N)(=O)=O)c1 | 94.4% (inactive) |
| COc1ccc(-n2c(=S)sc3c(Cl)nc(C)nc32)c(OC)c1 | -1.97% (active) |
| CC(C)(C)OC(=O)NC(CSCc1ccccc1)C(=O)ON1C(=O)CCC1=O (stereo not given) | 97% (inactive) |
| OC(c1cc2cc(Br)ccc2c2cc(Br)ccc12)C1CCCCN1 (stereo not given) | -71.9% (active) |
| c1coc(CNc2ccnc(Nc3ccc(OCCN4CCCCC4)cc3)n2)c1 | 81.1% (inactive) |
| COc1cccc(-c2nc3sccn3c2-c2ccnc(NCCCNS(=O)(=O)c3ccc(F)cc3)c2)c1 | 10.9% (inactive) |
| OCc1ncc(-c2ccccc2)s1 | 110% (inactive) |

| Structure (SMILES) | growth |
| --- | --- |
| CC12CCCC(CC(=O)c3[nH]c4ccccc4c31)C2 (stereo not given) | 29.5% (inactive) |
| COc1ccc(N2CCN(Cc3cc(C(=O)/C=C/c4c[nH]c5ccccc45)ccc3O)CC2)cc1 | 95% (inactive) |
| CC(C)CC1NC(C)(C)CO1 (stereo not given) | 124% (inactive) |
| COc1ccc(CN2CCc3c(Sc4ccccc4)nc(N)nc3C2=O)c(OC)c1 | 35.5% (inactive) |
| COc1ccc(NC(=O)CSc2nc(-c3ccc(OC)c(OC)c3)cc(-c3cc(OC)c(OC)c(OC)c3)n2)cc1 | 84.8% (inactive) |
| CCN1CCN(c2nc(NNC(=O)c3ccccc3)nc(N3CCN(C(c4ccccc4)c4ccccc4)CC3)n2)CC1 | 8.93% (active) |
| N[C@H]1CN(C(=O)c2cc3cc(Br)c(F)c(F)c3[nH]2)C[C@@H]1O | 98.1% (inactive) |
| CCc1cnc(=S)n(-c2ccccc2)c1 | 125% (inactive) |
| CCCCOc1ccc(/C=C2/SC(N3CCOCC3)=NC2=O)cc1OCC | 101% (inactive) |
| CC12CCC3C4(C)COC(c5ccccc5Cl)OC4CCC3(C)C1CC(C1=CCOC1=O)O2 (stereo not given) | 34.5% (inactive) |
| N=C(N)c1ccc(-c2ccc(-c3cncc4ccccc34)s2)cc1F | -24.6% (active) |
| OCCCCCCNc1ncnc2cc(Cl)ccc12 | 84.5% (inactive) |
| Cc1cc(C2(c3cc(C)c(O)cc3C)OS(=O)(=O)c3ccccc32)c(C)cc1O | 96.3% (inactive) |
| CCOC(=O)c1ccc(NC(=O)N2CC(C)OC(C)C2)cc1 (stereo not given) | 99.9% (inactive) |
| COc1cc(-c2nn(-c3cccc(NC(=O)c4ccc(N5CCOCC5)c(C(F)(F)F)c4)c3)cc2-c2ccncc2)ccc1Cl | 4.07% (active) |
| COc1ccc(-c2ccc(-c3ccc(C(=N)N)cn3)s2)cc1OC | 72.2% (inactive) |
| COc1ccccc1CNCCCN1C(=O)c2ccc3c4c(ccc(c24)C1=O)C(=O)N(CCCNCCCCNCCCN)C3=O | -28.4% (active) |
| Nc1cccc(Cl)c1N | 93.1% (inactive) |
| COc1ccc(C(=O)N2NC(=O)/C(=C/c3cn(-c4ccccc4)nc3-c3ccccc3)N=C2c2ccccc2)cc1 | 85% (inactive) |
| Cc1cc(N/N=C/c2nc(-c3ccc(Br)cc3)oc2C)c2cc(Br)ccc2n1 | 7.29% (active) |
